Results filed as inconclusive are left out. Active and inactive are the calls of the source. Unless noted, calls follow the shape of the dose curve; as a rule, active = well fitted curve in the direction sought with a large enough effect in the repeat runs; inconclusive = weak or mixed curves; inactive = no such curve, though single readings can be large; an effect the other way counts as inactive or inconclusive.
Tests used:
[1] = qHTS assay to identify small molecule agonists of the peroxisome proliferator-activated receptor delta (PPARd) signaling pathway - cell viability counter screen (AID 743211); also: % is scaled to controls: 0 for no effect and ±100 for the full control effect; nearly all actives have a fitted effect of over 55% in size
Method in brief: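 Tox21 library compounds, delivered in DMSO, were incubated 17 h with PPARd-bla HEK293H cells; cytotoxicity was taken from CellTiter-Glo luminescence read 30 min after reagent addition.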

[2] = target: Peroxisome proliferator-activated receptor delta (Homo sapiens) (UniProt Q03181); experiment: qHTS assay to identify small molecule agonists of the peroxisome proliferator-activated receptor delta (PPARd) signaling pathway (AID 743212; calls by dose curve; also: % is scaled to controls: 0 for no effect and ±100 for the full control effect)
Method in brief: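 HEK293H UAS-bla reporter cells, human PPARd system; compounds delivered in DMSO after 5 h plating, then at 37 C. Beta-lactamase FRET read, 2 h RT substrate step.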

[3] = qHTS assay to identify small molecule antagonists of the peroxisome proliferator-activated receptor delta (PPARd) signaling pathway - cell viability counter screen (AID 743213); also: % is scaled to controls: 0 for no effect and ±100 for the full control effect; nearly all actives have a fitted effect of over 50% in size
Method in brief: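 PPARd-bla HEK293H cells were treated with compounds plus agonist L165041 (300 nM final) for 17 h at 37 C. Viability was then read in the same wells by CellTiter-Glo luminescence after 30 min at room temperature.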

[4] = target: Peroxisome proliferator-activated receptor delta (Homo sapiens) (UniProt Q03181); experiment: qHTS assay to identify small molecule antagonists of the peroxisome proliferator-activated receptor delta (PPARd) signaling pathway (AID 743215; active = well fitted inhibition curve with a large enough effect in the signal ratio in the repeat runs, not every such curve was filed as active; the % refers to the signal ratio;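 also: cells stimulated with agonist L165041 at 300 nM final during compound exposure; series mostly up to about 62 µM; % is scaled to controls: 0 for no effect and ±100 for the full control effect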)
Method in brief: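 Inhibition of L165041-driven (300 nM final) PPARd signaling is scored in HEK293H UAS-bla cells. Exposure lasts 17 h at 37 C; beta-lactamase activity is then read by FRET substrate fluorescence after 2 h at room temperature.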

[5] = qHTS assay to identify small molecule agonists of the farnesoid-X-receptor (FXR) signaling pathway - cell viability counter screen (AID 743218); also: % is scaled to controls: 0 for no effect and ±100 for the full control effect; nearly all actives have a fitted effect of over 45% in size
Method in brief: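 Cytotoxicity counter-screen run in parallel, same wells: FXR-UAS-bla HEK 293T cells dosed 16 h at 37 C, viability read by CellTiter-Glo luminescence after 30 min at room temperature.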

[6] = qHTS assay to identify small molecule antagonists of the farnesoid-X-receptor (FXR) signaling pathway - cell viability counter screen (AID 743221; active = well fitted cell-killing curve with a large enough effect in the repeat runs, not every such curve was filed as active; also: % is scaled to controls: 0 for no effect and ±100 for the full control effect; nearly all actives have a fitted effect of over 50% in size)
Method in brief: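 Cytotoxicity is taken from ATP luminescence (CellTiter-Glo, 30 min, room temperature) in FXR-bla HEK 293T cells previously incubated 16 h at 37 C with compound and chenodeoxycholic acid at 50 uM final.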

[7] = target: Vitamin D3 receptor (Homo sapiens) (UniProt P11473); experiment: qHTS assay to identify small molecule agonists of the vitamin D receptor (VDR) signaling pathway (AID 743222; calls by dose curve; also: % is scaled to controls: 0 for no effect and ±100 for the full control effect)
Method in brief: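 Quantitative HTS agonist-mode screen: compounds in DMSO were pin-transferred onto VDR-bla cells and incubated 16 h at 37C, 5% CO2. Reporter activity was detected with LiveBLAzer B/G FRET substrate after 2 h at room temperature.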

[8] = qHTS assay to identify small molecule agonists of the vitamin D receptor (VDR) signaling pathway - cell viability counter screen (AID 743224); also: series mostly up to about 63 µM; % is scaled to controls: 0 for no effect and ±100 for the full control effect; nearly all actives have a fitted effect of over 50% in size
Method in brief: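 Viability is measured in the same wells as the VDR-bla reporter assay: after 16 h compound treatment and 2 h substrate loading, CellTiter-Glo is added and luminescence read 30 min later.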

[9] = qHTS assay to identify small molecule antagonists of the vitamin D receptor (VDR) signaling pathway - cell viability counter screen (AID 743225); also: % is scaled to controls: 0 for no effect and ±100 for the full control effect; nearly all actives have a fitted effect of over 50% in size
Method in brief: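 Same-well multiplex: following 16 h treatment of HEK 293T cells carrying a UAS-driven beta-lactamase reporter with compound and agonist (3 nM final), and a 2 h FRET substrate step, CellTiter-Glo was added and luminescence read after 30 min.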

[10] = qHTS assay to identify small molecule agonists of the NFkB signaling pathway (AID 1159509; active = well fitted curve in the direction sought with a large enough effect in the signal ratio in the repeat runs, not every such curve was filed as active; the % refers to the signal ratio; also: series mostly up to about 61 µM; % is scaled to controls: 0 for no effect and ±100 for the full control effect)
Method in brief: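 NFkB-bla ME-180 cells with a beta-lactamase reporter under an NF-kB response element were plated overnight, treated with compounds in DMSO for 5 hr at 37 C, then loaded with FRET substrate for 1.5 hr at room temperature.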

[11] = qHTS assay to identify small molecule agonists of the NFkB signaling pathway - cell viability counter screen (AID 1159515; calls by dose curve; also: series mostly up to about 61 µM; % is scaled to controls: 0 for no effect and ±100 for the full control effect; nearly all actives have a fitted effect of over 55% in size)
Method in brief: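 Multiplexed viability readout: after the 5 hr compound exposure and 1.5 hr FRET substrate step, CellTiter-Glo reagent went into the same NFkB-bla ME-180 wells; ATP luminescence was measured after 30 min at room temperature.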

[12] = qHTS assay to identify small molecule agonists of the endoplasmic reticulum stress response signaling pathway (AID 1159516; active = well fitted activation curve with a large enough effect in the signal ratio in the repeat runs, not every such curve was filed as active; the % refers to the signal ratio; also: % is scaled to controls: 0 for no effect and ±100 for the full control effect)
Method in brief: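 Tox21 10K library screened in quantitative HTS format on ESRE-bla HeLa cells, a beta-lactamase reporter under ER stress response element control; 5 hr treatment, FRET read.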

[13] = qHTS assay to identify small molecule agonists of the endoplasmic reticulum stress response signaling pathway - cell viability counter screen (AID 1159517; calls by dose curve)
Method in brief: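 Cells, HeLa ESRE-bla; density, 1,500/well; dosing, 5 hr at 37 C, 5% CO2; readout, CellTiter-Glo luminescence after 30 min RT.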

[14] = qHTS assay to identify small molecule antagonists of the retinoid-related orphan receptor gamma (ROR-gamma) signaling pathway - cell viability counter screen (AID 1159520)
Method in brief: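 Cytotoxicity was read from cellular ATP (CellTiter-Glo luminescence) after 16 hr at 37 C with 1 uM doxycycline induction. The inducer was added 2 hr after compound transfer to Tet-on ROR gamma CHO cells.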

[15] = target: Nuclear receptor ROR-gamma (Homo sapiens) (UniProt P51449); experiment: qHTS assay to identify small molecule antagonists of the retinoid-related orphan receptor gamma (ROR-gamma) signaling pathway (AID 1159521)
Method in brief: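 Inducible-expression reporter assay: doxycycline (1 uM final) switched on RORγ in CHO cells bearing a ROR response element-luciferase construct, with test compounds present from 2 h beforehand. Decreased luminescence after 16 h defined antagonist activity.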

[16] = qHTS assay to identify small molecule agonists of the AP-1 signaling pathway - cell viability counter screen (AID 1159525; calls by dose curve; also: nearly all actives have a fitted effect of over 55% in size)
Method in brief: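 Luminescent ATP readout (Cell Titer Glo, 30 min RT), normalised to DMSO and tetra n-octyl ammonium bromide controls. Cells were ME-180 AP-1-bla in 0.5% dialyzed FBS Opti-MEM, with a 5 h, 37 °C compound exposure.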

[17] = qHTS assay to identify small molecule agonists of the AP-1 signaling pathway (AID 1159526; calls by dose curve; also: % is scaled to controls: 0 for no effect and ±100 for the full control effect)
[18] = target: Bile acid receptor (Homo sapiens) (UniProt Q96RI1); experiment: qHTS assay to identify small molecule antagonists of the farnesoid-X-receptor (FXR) signaling pathway (AID 743217; active = well fitted inhibition curve with a large enough effect in the signal ratio in the repeat runs, not every such curve was filed as active; the % refers to the signal ratio; also: % is scaled to controls: 0 for no effect and ±100 for the full control effect)
Method in brief: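 Antagonist mode against 50 uM (final) chenodeoxycholic acid stimulation in FXR-bla HEK 293T cells, 16 h at 37 °C. Inhibition detected as reduced beta-lactamase activity via LiveBLAzer B/G FRET fluorescence after 2 h at room temperature.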

[19] = target: Bile acid receptor (Homo sapiens) (UniProt Q96RI1); experiment: qHTS assay to identify small molecule agonists of the farnesoid-X-receptor (FXR) signaling pathway (AID 743220; active = well fitted activation curve with a large enough effect in the signal ratio in the repeat runs, not every such curve was filed as active; the % refers to the signal ratio; also: % is scaled to controls: 0 for no effect and ±100 for the full control effect)
Method in brief: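 Beta-lactamase reporter under UAS control in GeneBLAzer FXR HEK 293T cells (5000/well) measured with LiveBLAzer FRET substrate after 2 h at room temperature. Compound exposure lasted 16 h at 37C.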

[20] = target: Vitamin D3 receptor (Homo sapiens) (UniProt P11473); experiment: qHTS assay to identify small molecule antagonists of the vitamin D receptor (VDR) signaling pathway (AID 743223; active = well fitted inhibition curve with a large enough effect in the signal ratio in the repeat runs, not every such curve was filed as active; the % refers to the signal ratio; also: % is scaled to controls: 0 for no effect and ±100 for the full control effect)
Method in brief: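 Quantitative HTS in VDR-bla reporter cells stimulated with 1alpha,25-dihydroxyvitamin D3, 3 nM final. Compound exposure 16 h, 37C, 5% CO2. Read-out: beta-lactamase FRET substrate fluorescence, 2 h RT.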

Sequence of Vitamin D3 receptor (Homo sapiens) (P11473 whole entry, looked up): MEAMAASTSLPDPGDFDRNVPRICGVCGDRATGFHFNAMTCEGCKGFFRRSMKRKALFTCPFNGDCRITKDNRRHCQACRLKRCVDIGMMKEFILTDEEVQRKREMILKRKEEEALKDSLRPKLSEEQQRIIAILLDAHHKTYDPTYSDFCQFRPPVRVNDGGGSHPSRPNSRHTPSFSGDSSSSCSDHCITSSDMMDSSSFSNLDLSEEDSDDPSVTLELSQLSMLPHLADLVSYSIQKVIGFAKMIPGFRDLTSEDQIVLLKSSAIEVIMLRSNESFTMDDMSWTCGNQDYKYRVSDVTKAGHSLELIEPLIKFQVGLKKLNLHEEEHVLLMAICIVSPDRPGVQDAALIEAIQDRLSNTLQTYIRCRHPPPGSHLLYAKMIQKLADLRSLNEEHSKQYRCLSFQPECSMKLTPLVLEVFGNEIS
Sequence of Bile acid receptor (Homo sapiens) (Q96RI1 whole entry, looked up): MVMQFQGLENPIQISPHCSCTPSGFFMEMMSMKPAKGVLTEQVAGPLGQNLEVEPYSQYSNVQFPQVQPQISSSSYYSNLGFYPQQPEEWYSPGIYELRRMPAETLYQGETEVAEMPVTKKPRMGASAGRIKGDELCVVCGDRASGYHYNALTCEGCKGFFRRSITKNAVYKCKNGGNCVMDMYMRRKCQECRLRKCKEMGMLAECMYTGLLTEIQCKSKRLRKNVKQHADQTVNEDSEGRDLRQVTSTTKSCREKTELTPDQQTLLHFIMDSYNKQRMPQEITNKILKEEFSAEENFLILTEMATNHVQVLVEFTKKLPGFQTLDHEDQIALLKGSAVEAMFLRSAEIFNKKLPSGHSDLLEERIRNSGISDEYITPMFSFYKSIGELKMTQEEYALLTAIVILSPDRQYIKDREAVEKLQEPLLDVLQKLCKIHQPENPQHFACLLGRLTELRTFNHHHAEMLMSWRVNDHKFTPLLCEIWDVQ
Sequence of Peroxisome proliferator-activated receptor delta (Homo sapiens) (Q03181 whole entry, looked up): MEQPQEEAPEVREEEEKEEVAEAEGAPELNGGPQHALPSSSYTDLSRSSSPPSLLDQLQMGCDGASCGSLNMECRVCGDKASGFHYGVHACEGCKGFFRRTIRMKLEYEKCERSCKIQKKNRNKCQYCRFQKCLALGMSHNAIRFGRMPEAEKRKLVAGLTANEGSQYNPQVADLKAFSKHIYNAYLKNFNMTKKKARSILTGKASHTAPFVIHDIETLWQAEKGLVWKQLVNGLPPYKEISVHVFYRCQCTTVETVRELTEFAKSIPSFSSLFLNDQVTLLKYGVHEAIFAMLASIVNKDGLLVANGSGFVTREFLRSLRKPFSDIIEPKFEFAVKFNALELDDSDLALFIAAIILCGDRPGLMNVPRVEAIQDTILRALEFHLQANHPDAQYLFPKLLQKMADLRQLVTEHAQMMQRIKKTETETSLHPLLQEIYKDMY

CCN(CC)C(=O)c1ccc(O)c(OC)c1
inactive: Potency [1] | outcome [2] | Potency [3] | outcome [4] | outcome [5] | Potency [6] | outcome [7] | outcome [8] | outcome [9] | outcome [10] | outcome [11] | outcome [12] | outcome [13] | Potency [14] | Potency [15] | outcome [16] | Potency [17]

N#CC1(O)CCCCC1
inactive: Potency [1] | outcome [2] | Potency [3] | outcome [4] | outcome [18] | outcome [5] | outcome [19] | Potency [6] | outcome [7] | outcome [20] | outcome [8] | outcome [9] | outcome [10] | outcome [11] | outcome [12] | outcome [13] | Potency [14] | Potency [15] | outcome [16] | Potency [17]

C=C(C)C(=O)OCCCCCCCCCCCCCCCCCC
inactive: Potency [1] | outcome [2] | Potency [3] | outcome [4] | outcome [5] | Potency [6] | outcome [7] | outcome [20] | outcome [8] | outcome [9] | outcome [10] | outcome [11] | outcome [12] | outcome [13] | activity, negative = cytotoxicity [14] -0.822% [at 19 µM] | activity change, negative = inhibition [15] 0.457% [at 19 µM] | viability change, negative = cytotoxic [16] 1.55% [at 15.8 µM] | activation [17] 0.371% [at 15.8 µM]

NC(N)=NS(=O)(=O)c1ccc(N)cc1
inactive: Potency [1] | outcome [2] | Potency [3] | outcome [4] | outcome [18] | outcome [5] | outcome [19] | Potency [6] | outcome [8] | outcome [9] | outcome [10] | outcome [11] | outcome [12] | outcome [13] | Potency [14] | Potency [15] | outcome [16] | Potency [17]

OCCN1C[C@H](O)[C@@H](O)[C@H](O)[C@H]1CO
inactive: Potency [1] | outcome [2] | Potency [3] | outcome [4] | outcome [18] | outcome [5] | outcome [19] | Potency [6] | outcome [8] | outcome [9] | outcome [10] | outcome [11] | outcome [12] | outcome [13] | Potency [14] | Potency [15] | outcome [16] | Potency [17]

COc1cc(O)cc(O)c1
inactive: Potency [1] | outcome [2] | Potency [3] | outcome [4] | outcome [18] | outcome [5] | outcome [19] | Potency [6] | outcome [7] | outcome [20] | outcome [9] | outcome [10] | outcome [11] | outcome [12] | outcome [13] | Potency [14] | Potency [15] | outcome [16] | Potency [17]

CN(C)CCn1nnnc1SCC1=C(C(=O)O)N2C(=O)[C@@H](NC(=O)Cc3csc(N)n3)[C@H]2SC1
inactive: Potency [1] | outcome [2] | Potency [3] | outcome [4] | outcome [18] | outcome [5] | outcome [19] | Potency [6] | outcome [7] | outcome [20] | outcome [8] | outcome [9] | outcome [10] | outcome [11] | outcome [12] | outcome [13] | Potency [14] | Potency [15] | outcome [16] | Potency [17]

CC(C)[C@H](N)C(=O)OCCOCn1cnc2c(=O)[nH]c(N)nc21
inactive: Potency [1] | outcome [2] | Potency [3] | outcome [4] | outcome [18] | Potency [6] | outcome [8] | outcome [9] | outcome [10] | outcome [11] | outcome [12] | outcome [13] | Potency [14] | Potency [15] | outcome [16] | Potency [17]

NC(=O)c1ncn([C@@H]2O[C@H](CO)[C@@H](O)[C@H]2O)c1O
inactive: Potency [1] | outcome [2] | Potency [3] | outcome [4] | outcome [5] | outcome [19] | Potency [6] | outcome [8] | outcome [9] | outcome [10] | outcome [11] | outcome [12] | outcome [13] | Potency [14] | Potency [15] | outcome [16] | Potency [17]

Cc1ccc(Nc2ccc(O)c3c2C(=O)c2ccccc2C3=O)cc1
inactive: Potency [1] | outcome [2] | Potency [3] | outcome [4] | outcome [18] | outcome [19] | Potency [6] | outcome [7] | outcome [20] | outcome [9] | outcome [10] | outcome [11] | outcome [12] | outcome [13] | Potency [14] | Potency [15] | outcome [16] | Potency [17]

CN(C)N=Nc1ccccc1
inactive: Potency [1] | outcome [2] | Potency [3] | outcome [4] | outcome [5] | Potency [6] | outcome [7] | outcome [20] | outcome [8] | outcome [9] | outcome [10] | outcome [11] | outcome [12] | outcome [13] | Potency [14] | Potency [15] | outcome [16] | Potency [17]

CCCCCCOC(=O)c1ccccc1O
inactive: Potency [1] | outcome [2] | Potency [3] | outcome [4] | outcome [18] | outcome [5] | outcome [19] | outcome [7] | outcome [20] | outcome [8] | outcome [9] | outcome [10] | outcome [11] | outcome [12] | outcome [13] | Potency [14] | Potency [15] | outcome [16] | Potency [17]

N#CCN(CC#N)CCN(CC#N)CC#N
inactive: Potency [1] | outcome [2] | Potency [3] | outcome [4] | Potency [6] | outcome [7] | outcome [20] | outcome [8] | outcome [9] | outcome [10] | outcome [11] | outcome [12] | outcome [13] | Potency [14] | Potency [15] | outcome [16] | Potency [17]

C1COCCO1
inactive: Potency [1] | outcome [2] | Potency [3] | outcome [4] | outcome [18] | outcome [5] | outcome [19] | Potency [6] | outcome [7] | outcome [20] | outcome [8] | outcome [9] | outcome [10] | outcome [11] | outcome [12] | outcome [13] | Potency [14] | Potency [15] | outcome [16] | Potency [17]

CCCCc1ccc2cccc(S(=O)(=O)O)c2c1
inactive: Potency [1] | outcome [2] | Potency [3] | outcome [4] | outcome [5] | Potency [6] | outcome [7] | outcome [20] | outcome [9] | outcome [10] | outcome [11] | outcome [12] | outcome [13] | Potency [14] | Potency [15] | outcome [16] | Potency [17]
